Test [1] in a line: NCI Yeast Anticancer Drug Screen. Data for the rad50 strain (AID 155).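 Also: 0% = growth of vehicle-only cultures of the same strain.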 The conditions noted are these: S. cerevisiae rad50 strain growth inhibition; at 50.0 µM; active compounds read high. The method, boiled down: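 A DNA repair-deficient yeast mutant serves as the test organism; compound-induced growth inhibition is calculated against vehicle-treated cells.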
Test [2] is described as follows: NCI Yeast Anticancer Drug Screen. Data for the mec2-1 strain (AID 157). The conditions noted are these: S. cerevisiae mec2-1 strain, active compounds read high. The method, boiled down:
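Compounds were applied to mec2-1 yeast cells. Their growth was then compared with that of vehicle-treated cultures to give growth inhibition.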

The nature of test [3]: NCI Yeast Anticancer Drug Screen. Data for the sgs1 mgt1 strain (AID 161).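 Also: 0% = growth of cultures given vehicle only.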 The conditions noted are these: S. cerevisiae sgs1 mgt1 strain, active compounds read high. The method in brief: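 Percent growth inhibition was derived by comparing compound-exposed mutant yeast with vehicle-exposed cultures. The strain carries alterations in DNA damage repair.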
A short description of test [4]: NCI Yeast Anticancer Drug Screen. Data for the cln2 rad14 strain (AID 165).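 Also: 0% = growth equal to vehicle treated cultures.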 The conditions noted are these: S. cerevisiae cln2 rad14 strain, active compounds read high. The method, boiled down:
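Strain: cln2 rad14 yeast, altered in cell cycle control and DNA damage repair. Read-out: growth inhibition vs vehicle.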

Test [5] can be described thus: NCI Yeast Anticancer Drug Screen. Data for the bub3 strain (AID 167). The conditions noted are these: S. cerevisiae bub3 mutant strain, active compounds read high. The method, boiled down:
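Inhibition values come from growth of compound-treated mutant yeast normalised to vehicle-treated controls.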

The nature of test [6]: NCI Yeast Anticancer Drug Screen. Data for the mlh1 rad18 strain (AID 175). The conditions noted are these: S. cerevisiae mlh1 rad18 strain growth inhibition, active compounds read high. The method, boiled down:
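A repair-deficient yeast strain is exposed to test compound, and growth is scored relative to vehicle-treated controls.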

Where [7] appears, read: at 5.0 µM (retest, dose inferred, filed as 0.5).
Where [8] appears, read: at 50.0 µM (retest, dose inferred, filed as 5.0).

Several values for one entry are separate records, joined by “and”; a condition that tells them apart may be missing. Equal entries are not always repeated. About 79,000 compounds went through this panel and 15% of them were active in at least one assay; those are over-represented in the sample as a whole. A number with no mark means an inactive call. Activity calls are given as the source filed them. Rule as the data show it: active = growth inhibition above about 70%; inactive = the rest.

Consider `CC(C)(SCc1ccccc1)C(N)C(=O)O` (centres undefined), for which the growth inhibition in test [1] is 8.05% and -6.85%; in test [2] (at 50.0 µM), 10.3% and -17%; in test [3] (at 50.0 µM), 1.65% and -33.1%; in test [4] (at 50.0 µM), 2.2% and -33.8%; in test [5] (at 50.0 µM) it was -3.45% and -31.3%; in test [6] (at 50.0 µM), 6.1% and -10.3%.

In the case of `Nc1ccc(C(F)(F)F)cc1[N+](=O)[O-]`, the growth inhibition was -33.3% and 12.1% in test [1]; -19.9% and 5.6% in test [2] (at 50.0 µM); -49.6% and 12.5% in test [3] (at 50.0 µM); -43.6% and 10.2% in test [4] (at 50.0 µM); -35.1% and 3.5% in test [5] (at 50.0 µM); -22.5% and 9.15% in test [6] (at 50.0 µM).

With `Nc1ncnc2c1ncn2C1(CO)OC(CO)C(O)C1O` (centres undefined), the growth inhibition was 13.7% and 3.2% in test [1]; -9.1% and -6.15% in test [2] (at 50.0 µM); -13.9% and -0.2% in test [3] (at 50.0 µM); -0.65% and -23.2% in test [4] (at 50.0 µM); 5% and 19.4% in test [5] (at 50.0 µM); 11.2% and -1.25% in test [6] (at 50.0 µM).

On to `N=C(N)SCCc1ccccn1`, for which the growth inhibition in test [1] is -30.3% and -8.8%; in test [2] (at 50.0 µM) it was -27.9% and -24.2%; in test [3] (at 50.0 µM), -35.1% and -28%; in test [4] (at 50.0 µM), -16.1% and -19.4%; in test [5] (at 50.0 µM), -44% and -39.1%; in test [6] (at 50.0 µM) it was -18.4% and -1.55%.

Consider `CN(C)c1ccc(/C=C2\c3ccccc3-c3ccc([N+](=O)[O-])cc32)cc1`, for which the growth inhibition in test [1] is 20.9% and 6.65%; in test [2] (at 50.0 µM), -9.8% and -6.75%; in test [3] (at 50.0 µM) it was -21.1% and -11%; in test [4] (at 50.0 µM) it was -27.2% and -8.2%; in test [5] (at 50.0 µM), -19.6% and 4.45%; in test [6] (at 50.0 µM), -4.35% and 8%.

With `Cc1ccc(C(=O)/C=C/c2ccc3c(c2)OCO3)cc1`, the growth inhibition in test [1] is -6.75% and 8.6%; in test [2] (at 50.0 µM), 16% and -4.7%; in test [3] (at 50.0 µM), 13.6% and 21.4%; in test [4] (at 50.0 µM) it was -8.95% and -1.75%; in test [5] (at 50.0 µM) it was 29.4% and 25.3%; in test [6] (at 50.0 µM), 15.4% and 37%.

`COC(=O)C(C)NC(=O)c1c2nc3c(C(=O)NC(C)C(=O)OC)ccc(C)c3oc-2c(C)c(=O)c1N` (centres undefined): the growth inhibition in test [1] was 2.9% and 13.8%; in test [2] (at 50.0 µM), 14.7% and -7.2%; in test [3] (at 50.0 µM), 0.1% and -14.9%; in test [4] (at 50.0 µM), 22% and 15%; in test [5] (at 50.0 µM), 7.25% and -4.65%; in test [6] (at 50.0 µM), 29.1% and -4.85%.

Regarding `Nc1ncnc2c1nc(N1CCCCC1)n2C1OC(CO)C(O)C1O` (centres undefined), the growth inhibition in test [1] was 27.9% and -5.55%; in test [2] (at 50.0 µM), 12.2% and -0.15%; in test [3] (at 50.0 µM), 9.9%; in test [4] (at 50.0 µM), -38% and -43.2%; in test [5] (at 50.0 µM), 3.5% and -5.1%; in test [6] (at 50.0 µM) it was 2.6% and -7.85%.

On to `Nc1nc2nccnc2c(=O)[nH]1`, for which the growth inhibition in test [1] was -10.2% and 6.15%; in test [2] (at 50.0 µM), 47% and -1.65%; in test [3] (at 50.0 µM) it was 1.55% and -5.7%; in test [4] (at 50.0 µM), -18.6% and -0.35%; in test [5] (at 50.0 µM), -24.9% and 1.45%; in test [6] (at 50.0 µM), -15.2% and -0.8%.

In the case of `CN(C)CC1CCCC(CN2CCCCC2)C1=O` (centres undefined), the growth inhibition was -37.8% and 9.7% in test [2] (at 50.0 µM); -33.5% and 8.2% in test [3] (at 50.0 µM); 4.6% and -38.9% in test [4] (at 50.0 µM); -11.6% and -9.5% in test [5] (at 50.0 µM); -6.4% and 9.4% in test [6] (at 50.0 µM).

For the compound `C=c1c2ccccc2oc2nc3[nH]c(N)c(C#N)c(N)c3c(=N)c12`, the growth inhibition in test [2] (setting [7]) is 1%; in test [2] (setting [8]), 70% (active); in test [2] (at 50.0 µM), 75% (active); in test [3] (setting [7]) it was 11%; in test [3] (setting [8]), 79% (active); in test [3] (at 50.0 µM), 73.8% (active). In addition, the growth inhibition in test [4] (setting [7]) is 17%; in test [4] (setting [8]) it was 74% (active); in test [4] (at 50.0 µM), 48.5%; in test [5] (setting [7]) it was 18%; in test [5] (setting [8]), 79% (active); in test [5] (at 50.0 µM) it was 81.7% (active). In addition, the growth inhibition in test [6] (setting [7]) is 7%; in test [6] (setting [8]), 75% (active); in test [6] (at 50.0 µM), 69.2%.

For the compound `O=c1[nH]c(=O)n(C2OC(CO)C(O)C2O)c2nccnc12` (centres undefined), the growth inhibition in test [2] (at 50.0 µM) is 8.9% and 4.95%; in test [3] (at 50.0 µM), 0.55% and -5.75%; in test [4] (at 50.0 µM), 26.8% and 2.95%; in test [5] (at 50.0 µM) it was -13.2% and -20.9%; in test [6] (at 50.0 µM), 4.55% and -11.4%.

Source of the values: PubChem BioAssay (NCI).
